# Measurements taken from the supplement of paper PMC4466140.
# What was measured:
# Assay in all cases: SPOT peptide array binding signal intensity (averaged, normalized) (arbitrary units (background-subtracted, floor 0; scale differs between SH3 domains)); higher = stronger binding of the SH3 domain to the peptide
# [1] = target: AgAbp1
# Outline: (§1)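 Spot intensities were captured after detection with anti-GST antibody, an HRP-linked anti-mouse secondary and luminol, and quantified with Genespotter. The probes were GST-fused SH3 domains from four yeast species, produced in E. coli BL21(DE3), purified on glutathione Sepharose and incubated at 10 μg/ml overnight at 4°C on cellulose-bound synthetic 15-mer peptides with cysteines replaced by serines. Binding signal is the normalized, background-subtracted spot intensity averaged over replicates, and its arbitrary units differ between domains.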
# [2] = target: AgBbc1
# Outline: as §1
# [3] = target: AgBem1-D1
# Outline: as §1
# [4] = target: AgBzz1-D1
# Outline: as §1
# [5] = target: AgBzz1-D2
# Outline: as §1
# [6] = target: AgCyk3
# Outline: as §1
# [7] = target: AgFus1
# Outline: as §1
# [8] = target: AgHof1
# Outline: as §1
# [9] = target: AgHse1
# Outline: as §1
# [10] = target: AgLsb1
# Outline: as §1
# [11] = target: AgLsb4
# Outline: as §1
# [12] = target: AgMyo5
# Outline: as §1
# [13] = target: AgNbp2
# Outline: as §1
# [14] = target: AgRvs167
# Outline: as §1
# [15] = target: AgSho1
# Outline: as §1
# [16] = target: AgSla1-D1-D2
# Outline: as §1
# [17] = target: AgSla1-D3
# Outline: as §1
# [18] = target: CaAbp1-D1
# Outline: as §1
# [19] = target: CaAbp1-D2
# Outline: as §1
# [20] = target: CaBbc1
# Outline: as §1
# [21] = target: CaBem1-D1
# Outline: as §1
# [22] = target: CaBzz1-D1
# Outline: as §1
# [23] = target: CaBzz1-D2
# Outline: as §1
# [24] = target: CaCyk3
# Outline: as §1
# [25] = target: CaFus1
# Outline: as §1
# [26] = target: CaHof1
# Outline: as §1
# [27] = target: CaHse1
# Outline: as §1
# [28] = target: CaLsb1
# Outline: as §1
# [29] = target: CaLsb4
# Outline: as §1
# [30] = target: CaMyo5
# Outline: as §1
# [31] = target: CaNbp2
# Outline: as §1
# [32] = target: CaRvs167
# Outline: as §1
# [33] = target: CaRvs167-3
# Outline: as §1
# [34] = target: CaSho1
# Outline: as §1
# [35] = target: CaSla1-D1-D2
# Outline: as §1
# [36] = target: CaSla1-D3
# Outline: as §1
# [37] = target: ScAbp1
# Outline: as §1
# [38] = target: ScBbc1
# Outline: as §1
# [39] = target: ScBem1-D1
# Outline: as §1
# [40] = target: ScBzz1-D1
# Outline: as §1
# [41] = target: ScBzz1-D2
# Outline: as §1
# [42] = target: ScCyk3
# Outline: as §1
# [43] = target: ScFus1
# Outline: as §1
# [44] = target: ScHof1
# Outline: as §1
# [45] = target: ScHse1
# Outline: as §1
# [46] = target: ScLsb1
# Outline: as §1
# [47] = target: ScLsb2
# Outline: as §1
# [48] = target: ScLsb3
# Outline: as §1
# [49] = target: ScLsb4
# Outline: as §1
# [50] = target: ScMyo3
# Outline: as §1
# [51] = target: ScMyo5
# Outline: as §1
# [52] = target: ScNbp2
# Outline: as §1
# [53] = target: ScPex13
# Outline: as §1
# [54] = target: ScRvs167
# Outline: as §1
# [55] = target: ScSho1
# Outline: as §1
# [56] = target: ScSla1-D1-D2
# Outline: as §1
# [57] = target: ScSla1-D3
# Outline: as §1
# [58] = target: SpAbp1-D1
# Outline: as §1
# [59] = target: SpBbc1
# Outline: as §1
# [60] = target: SpBzz1-D1
# Outline: as §1
binder,measurement,setting,value
MAMRPIPPLPTESEY,SPOT peptide array binding signal intensity,[1],9
same,SPOT peptide array binding signal intensity,[2],8
same,SPOT peptide array binding signal intensity,[3],155
same,SPOT peptide array binding signal intensity,[4],7
same,SPOT peptide array binding signal intensity,[5],≤ 0
same,SPOT peptide array binding signal intensity,[6],13
same,SPOT peptide array binding signal intensity,[7],55.5
same,SPOT peptide array binding signal intensity,[8],87.8
same,SPOT peptide array binding signal intensity,[9],38
same,SPOT peptide array binding signal intensity,[10],230
same,SPOT peptide array binding signal intensity,[11],1930
same,SPOT peptide array binding signal intensity,[12],≤ 0
same,SPOT peptide array binding signal intensity,[13],81
same,SPOT peptide array binding signal intensity,[14],308
same,SPOT peptide array binding signal intensity,[15],353
same,SPOT peptide array binding signal intensity,[16],2
same,SPOT peptide array binding signal intensity,[17],≤ 0
same,SPOT peptide array binding signal intensity,[18],35
same,SPOT peptide array binding signal intensity,[19],79
same,SPOT peptide array binding signal intensity,[20],32
same,SPOT peptide array binding signal intensity,[21],71
same,SPOT peptide array binding signal intensity,[22],54
same,SPOT peptide array binding signal intensity,[23],39
same,SPOT peptide array binding signal intensity,[24],12
same,SPOT peptide array binding signal intensity,[25],226
same,SPOT peptide array binding signal intensity,[26],10
same,SPOT peptide array binding signal intensity,[27],186
same,SPOT peptide array binding signal intensity,[28],11
same,SPOT peptide array binding signal intensity,[29],1410
same,SPOT peptide array binding signal intensity,[30],35.2
same,SPOT peptide array binding signal intensity,[31],628
same,SPOT peptide array binding signal intensity,[32],528
same,SPOT peptide array binding signal intensity,[33],≤ 0
same,SPOT peptide array binding signal intensity,[34],596
same,SPOT peptide array binding signal intensity,[35],128
same,SPOT peptide array binding signal intensity,[36],110
same,SPOT peptide array binding signal intensity,[37],4.5
same,SPOT peptide array binding signal intensity,[38],2
same,SPOT peptide array binding signal intensity,[39],≤ 0
same,SPOT peptide array binding signal intensity,[40],≤ 0
same,SPOT peptide array binding signal intensity,[41],≤ 0
same,SPOT peptide array binding signal intensity,[42],≤ 0
same,SPOT peptide array binding signal intensity,[43],106
same,SPOT peptide array binding signal intensity,[44],304
same,SPOT peptide array binding signal intensity,[45],≤ 0
same,SPOT peptide array binding signal intensity,[46],106
same,SPOT peptide array binding signal intensity,[47],19.5
same,SPOT peptide array binding signal intensity,[48],4040
same,SPOT peptide array binding signal intensity,[49],1070
same,SPOT peptide array binding signal intensity,[50],21.5
same,SPOT peptide array binding signal intensity,[51],3
same,SPOT peptide array binding signal intensity,[52],172
same,SPOT peptide array binding signal intensity,[53],1090
same,SPOT peptide array binding signal intensity,[54],821
same,SPOT peptide array binding signal intensity,[55],543
same,SPOT peptide array binding signal intensity,[56],167
same,SPOT peptide array binding signal intensity,[57],82.2
same,SPOT peptide array binding signal intensity,[58],13
same,SPOT peptide array binding signal intensity,[59],4.75
same,SPOT peptide array binding signal intensity,[60],79.5
